# KB-3-1 tox: qHTS assay for MDR1-selective chemotherapeutics: Primary screen using the parental adenocarcinoma cell KB-3-1 | KB-3-1 viability, CellTiter-Glo ATP luminescence, 72 h | Potency, µM (doses to about 46.1 µM), usual class: cytotoxic | actives 1.4% (n = 400,000); further: on the % scale 0 is the no-effect control and ±100 the full control effect; nearly all actives have a fitted effect of over 60% in size
#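 Viability of parental KB-3-1 cells, measured by CellTiter-Glo luminescence, followed a 72 h incubation at 37 °C with pinned compounds in phenol-red-free DMEM containing 10% FBS.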
# MCF10A rerep: A quantitative high throughput screen for small molecules that induce DNA re-replication in MCF 10a normal breast cells; Potency, µM (top dose mostly 46.1 µM), for the others: top-dose activity, positive = re-replication, usual class: activators; MCF 10A DNA re-replication, Hoechst nuclear intensity, 48 h; actives 2.9% (n = 350,000); further: % of control where 0% means no effect; nearly all actives have a fitted effect of over 50% in size
# KB-V1 cytotox: qHTS assay for MDR1-selective chemotherapeutics: Primary screen using the drug-selected MDR subline cells KB-V1 | KB-V1 MDR cells viability, CellTiter-Glo, 72 h | Potency, µM (series often up to 46.1 µM), actives largely listed as cytotoxic | actives 3.4% (n = 400,000); further: on the % scale 0 is the no-effect control and ±100 the full control effect; nearly all actives have a fitted effect of over 60% in size
#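 qHTS viability screen in drug-selected KB-V1 MDR cells: 72 h compound treatment at 37 degrees C, ATP luminescence end point.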
# TSG101-PTAP inh: qHTS Assay for Iinhibitors of HIV-1 Budding by Blocking the Interaction of PTAP/TSG101 | 340,000 tested, under 10 active | Tumor susceptibility gene 101 protein (Homo sapiens), Q99816 | AID 493005, 2010 | Fluorescence polarization, FITC-PTAP peptide / Tsg101 binding | Potency, µM (top dose mostly 115 µM), for the others: at the top dose activity change, negative = inhibition, usual class: inhibitors; active means well fitted inhibition curve with a large enough effect in the main read-out, with a control signal flat, not every such curve was filed as active; inconclusive means small, poorly fitted or top-dose-only effect, or effect the other way, or a change in a side signal; inactive means no such curve, though single readings can be large or run the other way; further: % of control where 0% means no effect
# Target sequence (Q99816 whole entry, looked up): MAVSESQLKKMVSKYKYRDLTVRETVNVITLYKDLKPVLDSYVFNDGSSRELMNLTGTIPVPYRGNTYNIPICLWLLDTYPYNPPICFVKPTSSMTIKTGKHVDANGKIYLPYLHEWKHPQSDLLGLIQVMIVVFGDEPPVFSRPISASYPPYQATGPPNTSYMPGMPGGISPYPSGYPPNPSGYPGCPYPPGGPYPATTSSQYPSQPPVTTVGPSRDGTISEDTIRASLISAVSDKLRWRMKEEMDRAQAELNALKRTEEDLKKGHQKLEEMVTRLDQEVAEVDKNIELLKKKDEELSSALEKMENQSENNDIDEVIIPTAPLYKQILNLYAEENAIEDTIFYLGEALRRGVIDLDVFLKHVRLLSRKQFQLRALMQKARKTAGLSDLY
#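 Tsg101 binding domain (10 uM final) was mixed with compound and a FITC-labeled PTAP peptide (50 nM final) in HEPES pH 7.5 buffer with NaCl, Tween 20, EDTA and TCEP; fluorescence polarization was read after 20 min at r.t.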
# SW480 rerep: A quantitative high throughput screen for small molecules that induce DNA re-replication in SW480 colon adenocarcinoma cells. Potency, µM (highest dose often 46.1 µM), inactives show at the top dose re-replication activation, hits mostly activators. actives 1.8% (n = 340,000). AID 624297, 2012. SW480 DNA re-replication, Hoechst DNA content imaging, 48 h; further: % of control where 0% means no effect; nearly all actives have a fitted effect of over 55% in size
#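 Compounds, transferred as 23 nL by pin tool, were incubated with cells for 48 hr; DNA content per nucleus was then quantified by Hoechst staining and fluorescence plate imaging.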
# RGS4 inhibitor: Inhibitors of Regulator of G Protein Signaling (RGS) 4: qHTS | Regulator of G-protein signaling 4 (Homo sapiens), P49798 | Transcreener GDP fluorescence polarization, RGS4-accelerated GTP hydrolysis | Potency, µM (highest dose often 114 µM), for the others: at the top dose activity change, negative = inhibition, most hits filed as inhibitors | actives 0.039% (n = 390,000); further: on the % scale 0 is the no-effect control and ±100 the full control effect; nearly all actives have a fitted effect of over 75% in size
# Target sequence (P49798 whole entry, looked up): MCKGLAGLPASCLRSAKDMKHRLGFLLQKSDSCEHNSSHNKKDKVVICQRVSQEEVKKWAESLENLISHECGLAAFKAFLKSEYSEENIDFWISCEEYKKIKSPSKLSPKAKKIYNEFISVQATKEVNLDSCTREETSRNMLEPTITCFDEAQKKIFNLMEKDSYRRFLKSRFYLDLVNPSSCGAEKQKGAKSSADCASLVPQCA
#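 MLSMR compounds (23 nl, pin-transferred) preincubated 10 min at room temperature with a 500nM (2x) first reagent, then RGS4 at 900nM (2x) plus Transcreener GDP mix added; fluorescence polarization (620/688 nm) read before and after 90 min at 30 °C.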
# * = called active by the depositor; i = inactive; ? = inconclusive; . = not tested or not shown; [ ] = remark or other dose. Most compounds without a hit are left out; they make up all but 6.6% or so of the library. Unless noted, the call rests on the fitted dose curve; in most records, active means well fitted curve in the direction sought with a large enough effect; inconclusive means small, poorly fitted or top-dose-only effect, or another doubt; inactive means no such curve, though single readings can be large; an effect the other way counts as inactive or inconclusive. Potency means the concentration at half of the fitted maximal effect.
SMILES,KB-3-1 tox,MCF10A rerep,KB-V1 cytotox,TSG101-PTAP inh,SW480 rerep,RGS4 inhibitor
CCN(CC(=O)Nc1ccccc1C(F)(F)F)C(=O)Cn1c(=O)cnc2ccccc21,i,-17%,i,-5%,-160%,0%
C[C@]12CC[C@H]3[C@@H](CCC4=CC(=O)CC[C@@H]43)[C@@H]1CC[C@@H]2O,10µM*,2%,2.3µM*,-1%,-29%,-20%
COc1ccc(NC(=O)CN2C(=O)CN=C(c3ccccc3)c3ccccc32)c(OC)c1,.,.,.,.,.,9%
CNC(=O)Oc1cccc2ccccc12,i,0%,i,-1%,0%,-22%
Cc1ccc(NC(=O)c2snnc2C)cc1Cl,?,1%,10µM*,-4%,2%,-6%
O=Cc1cn(Cc2cccc(F)c2)c2ccccc12,?,?,i,-1%,?,-18%
C[C@]12CC[C@H](O)C[C@H]1CCC1C2CC[C@]2(C)[C@@H](c3ccc(=O)oc3)C[C@H]3O[C@]132 (some centres not stated),?,13µM*,?,.,?,.
CNC(=O)Nc1ccc(C(=O)N/N=C\C23CC[C@@H](O)CC2(O)CC[C@@H]2[C@@H]3CCC3(C)C(C4=CC(=O)OC4)CCC23O)cc1 (some centres not stated),?,14%,i,0%,-4%,-27%[11.4 µM]
C#C[C@]1(O)CC[C@H]2[C@@H]3CCC4=CC(=O)CCC4(C)[C@H]3CCC21C (some centres not stated),.,2%,.,.,1%,.
C[C@@H]1O[C@@H](O[C@H]2C[C@@H](O)[C@]3(CO)[C@@H]4C(CC[C@]3(O)C2)[C@@]2(O)CC[C@H](C3COC(=O)C3)[C@@]2(C)C[C@H]4O)[C@H](O)[C@H](O)[C@H]1O (some centres not stated),1.2µM*,-44%,1.8µM*,-2%,?,12%
COCCCNC(=O)c1c(NC(=O)c2ccco2)n(Cc2ccccc2)c2nc3ccccc3nc12,i,?,i,-1%,?,?
Cc1ccc2c(Cl)cc(Cl)c(O)c2n1,i,21µM*,i,-4%,10µM*,21%
O=C(Oc1ccc2ccc(OC(=O)N3CCCCCC3)cc2c1)N1CCCCCC1,i,?,i,2%,5%,-12%
CN(C)[C@@H](Cc1ccccc1)c1ccccc1,.,10%,.,.,1%,.
C#CCOC(C(=O)OCCN(C)C)(c1ccccc1)c1ccccc1,.,7%,.,.,5%,.
NCc1cccnc1,.,7%,.,.,-6%,.
CC(=O)c1ccc(NC(=O)c2sc3nc4c(cc3c2N)N2CCC4CC2)cc1,?,.,23µM*,.,.,3%
CCCCn1c(=O)c(C(=O)Nc2ccccc2S(N)(=O)=O)c(O)c2ccccc21,i,?,16µM*,-9%,15%,-12%
CC1CCC/C=C/C2CC(O)CC2C(O)/C=C/C(=O)O1 (configuration not stated),?,?,?,-2%,0.1µM*,-15%
COc1cc([N+](=O)[O-])c2nc(C)ccc2c1[N+](=O)[O-],i,?,?,-4%,15µM*,-12%
CCCCCn1c(=O)c(C(=O)Nc2cnccn2)c(O)c2ccccc21,?,16µM*,16µM*,1%,25%,?
ClCCN(CCCl)c1ccc(C=Nc2ccc(/C=C/c3ccncc3)cc2)cc1,i,.,i,.,.,.
Cn1c(=O)n(C)c2cc(CNCCc3ccccc3)ccc21,i,.,i,.,.,-1%
C=C(C=O)C[C@@H]1C[C@H](O)C2OC3C[C@]4(C)OC5/C=C\CC6OC7C(CC=CCC6OC5CCCC4OC3CC2O1)OC1CC2OC3CC(=O)OC3C[C@@H](C)C[C@@]2(C)OC1C[C@@H]7C (some centres not stated),4.6µM*,0.73µM*,8.2µM*,5%,36%[9.22 µM],-10%
CC1Oc2cc3c(-c4c(O)cc(O)c5c(O)c6c(cc45)OC(C)C(C)C6=O)c(O)cc(O)c3c(O)c2C(=O)C1C (configuration not stated),?,-1%,?,-5%,13µM*,?
SMILES,KB-3-1 tox,MCF10A rerep,KB-V1 cytotox,TSG101-PTAP inh,SW480 rerep,RGS4 inhibitor
CCCCCCn1c(=O)c(C(=O)Nc2cccc(C)n2)c(O)c2ccccc21,i,0%,?,1%,-5%,-19%
c1ccc(C2(N3CCCC3)CCCCC2)cc1,.,4%,.,.,-6%,.
Cc1cccc(N2C(=O)NC(=O)/C(=C\c3cccn3-c3ccc(Cl)cc3)C2=O)c1,?,?,18µM*,3%,?,?
CCN(CCCl)c1cc(CN(C)C)cc(NC(=O)c2ccc(C(=O)Nc3cc(CN(C)C)cc(N(CC)CCCl)c3)cc2)c1,0.52µM*,14%,i,-2%,?,-22%
C[C@]12CCC3=C4CCC(=O)C=C4CC[C@H]3C1CC[C@@H]2O (some centres not stated),10µM*,15%,3.7µM*,0%,-10%,-21%
Cc1cccc(-c2nc3ccc(C(=O)N4CCC5(CC4)OCCO5)cc3nc2-c2cccc(C)c2)c1,?,?,i,-12%,?,1%
COc1cc2c(cc1OC)[C@@]13CCN4CC5=CCOC6CC(=O)N2C1[C@H]6[C@@H]5C[C@@H]43 (some centres not stated),.,-4%,.,.,4%,.
O=[N+]([O-])c1cc(I)c(O)c(I)c1,.,?,.,.,-7%,.
CO[C@H]1[C@@H](O)CC(OC2[C@@H](O)CC(OC3[C@@H](O)C[C@H](OC4CC[C@@]5(C)C(CCC6C5CC(O)[C@]5(C)[C@H](C7=CC(=O)OC7)CCC65O)C4)O[C@@H]3C)O[C@@H]2C)O[C@@H]1C (some centres not stated),.,20%,.,.,10%,.
Cc1ccc(NS(=O)(=O)c2c(F)cc(F)c(Cl)c2F)cc1S(=O)(=O)N1CCOCC1,i,2%,i,1%,?,-2%
CCc1cc2c(=O)n(C(C)C(=O)OC3CCCCC3)cnc2s1 (configuration not stated),i,?,?,-5%,0%,10%
CC1=CC(C)CC(C)OC(=O)CC(c2ccc(O)cc2)NC(=O)C(Cc2c(Br)[nH]c3ccccc23)N(C)C(=O)C(C)NC(=O)C(C)C1 (configuration not stated),0.18µM*,?,1.6µM*,-1%,0.12µM*,-16%
C[C@H]1COC2=C1C(=O)C(=O)c1c2ccc2c1CCCC2(C)C,?,18µM*,i,0%,?,?
CC(C)CNC(=O)c1c(N)n(Cc2ccco2)c2nc3ccccc3nc12,?,6.5µM*,16µM*,-10%,21µM*,-51%
C/C(=N\Nc1ccccc1)c1c(O)[nH]c(=O)[nH]c1=O,?,?,i,-6%,21µM*,0%
O=C1NC(=O)N(Cc2ccco2)C(=O)/C1=C/C=C/c1ccco1,?,18µM*,?,-3%,?,?
CNC(=O)Oc1ccc(-c2cn3cc(C)ccc3n2)cc1,i,8%,18µM*,-2%,?,-11%
